Measurements: PubChem BioAssay AID652105 (National Center for Advancing Translational Sciences (NCATS), 2013)
Screen size: about 330,000 compounds; about 4,100 (1.2%) were called active. About 2% were inconclusive and are not listed. The sample holds actives, similar compounds and a random draw of the others, so the mix is not that of the screen. How the source made its calls: active means max response of -50% or lower; inconclusive means between -30% and -50%; inactive means -30% or higher.

target: Phosphatidylinositol 5-phosphate 4-kinase type-2 alpha (Homo sapiens) (UniProt P48426); assay: qHTS for Inhibitors of phosphatidylinositol 5-phosphate 4-kinase (PI5P4K); details: PI5P4Kalpha enzyme, ADP-Glo luminescence, 60 min; hits give low values; further: value at the top dose of about 77 µM
Sequence (P48426 whole entry, looked up): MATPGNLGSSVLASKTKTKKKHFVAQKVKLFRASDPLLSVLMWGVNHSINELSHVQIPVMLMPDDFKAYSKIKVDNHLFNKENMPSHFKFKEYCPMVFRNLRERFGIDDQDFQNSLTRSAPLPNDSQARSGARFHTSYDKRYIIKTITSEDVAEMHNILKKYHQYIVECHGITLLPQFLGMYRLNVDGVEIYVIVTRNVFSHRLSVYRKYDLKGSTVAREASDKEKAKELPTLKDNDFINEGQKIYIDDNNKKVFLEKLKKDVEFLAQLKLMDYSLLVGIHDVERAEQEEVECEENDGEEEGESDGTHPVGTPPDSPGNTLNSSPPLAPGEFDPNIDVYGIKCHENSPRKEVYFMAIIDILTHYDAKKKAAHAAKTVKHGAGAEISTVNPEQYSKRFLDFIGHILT
Procedure, shortened: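 Controls without substrate or without enzyme flank wells where PI5P4Kalpha converts substrate using 5 microM ATP (final). Incubation lasts 60 minutes at room temperature; ADP formed is read by ADP-Glo luminescence.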
On the % scale 0 is the no-effect control and ±100 the full control effect.

SMILES	max response
CC(C)Nc1nc(NCCOc2ccccc2Cl)c2sccc2n1	-24.4% (inactive)
CN(C)C(=O)c1cccc(-c2cnc3sc(NCc4ccc5c(c4)OCO5)nn23)c1	-16.9% (inactive)
COc1ccc(C(O)c2nc(-c3ccc4c(c3)OCO4)cs2)cc1 (stereo unspecified)	-1.53% (inactive)
CCOc1ccc(NC(=O)CCNC(=O)c2ccc(Br)cc2)cc1	-0.675% (inactive)
COc1ccc(OC)c(CN2C(=O)CCC2(C)c2nnnn2Cc2ccccc2)c1 (stereo unspecified)	2.57% (inactive)
CC(C)C1Cc2[nH][nH]c(=O)c2C(c2ccc(Cl)cc2)O1 (stereo unspecified)	-8.68% (inactive)
Cc1ccc(CSCC(=O)N(C)CC(=O)Nc2cccc(F)c2)cc1	4.92% (inactive)
COc1ccc2[nH]c(=S)cc(C)c2c1	-9.52% (inactive)
CCNC(=O)C1(C)CCCN(Cc2noc(-c3ccccc3OC)n2)C1 (stereo unspecified)	-0.357% (inactive)
Cn1c(SCC(=O)Nc2ccc(Cl)cc2)nc(O)cc1=O	-57.1% (active)
Cc1ccc(Cc2c(-c3ccco3)nc3ccc(Cl)cn23)cc1	-53.8% (active)
CCc1c(-c2ccc(F)cc2)ncn1Cc1cccc(-c2ccccc2)c1	-9.99% (inactive)
S=c1[nH]nc(-c2cc(-c3ccsc3)n[nH]2)n1-c1ccccc1	-10.2% (inactive)
COCc1c(N)c(C)nc(Cl)c1C#N	-79.4% (active)
CCS(=O)(=O)c1cc([N+](=O)[O-])c(Sc2ccccc2N)s1	-65.8% (active)
Cc1ccccc1Cn1c(C)c(C(=O)NCc2cccc(C(F)(F)F)c2)sc1=O	6.94% (inactive)
Cc1ccc(/C([O-])=C(/C(=S)NCc2ccco2)[n+]2ccccc2)cc1[N+](=O)[O-]	-51.3% (active)
CCOC(=O)C1=CC[C@@H](c2ccncc2)N(S(=O)(=O)c2ccc(C)cc2)C1	-0.549% (inactive)
COc1cccc(/C=N/NC(=O)c2[nH]nc3c2CCc2ccccc2-3)c1O	-53% (active)
COc1cccc(-c2ccc3c(c2)N(Cc2ccccc2OC)C(=O)C(C)S3)c1 (stereo unspecified)	20.2% (inactive)
COc1ccc([C@H]2CC(=O)C[C@@H](CCn3cc(CC4CCCC4)nn3)O2)cc1	9.59% (inactive)
C[C@H]1Cn2cnc(C(=O)N[C@H](C)c3ccccc3)c2C(=O)N1	-2.59% (inactive)
Nc1c(NCCc2ccccc2)c2ccccc2oc1=O	-0.531% (inactive)

SMILES	max response
c1ccc(-c2cc(-c3ccccc3)[nH]n2)cc1	-6.2% (inactive)
COc1ccc(C(C#N)=C2C=CC(=NO)c3ccccc32)cc1	-8.83% (inactive)
CCOC1=C2[C@@H](CN(S(=O)(=O)c3ccc(C)cc3)[C@H]2c2ccccc2F)[C@H]2C(=O)N(Cc3ccccc3)C(=O)[C@H]2C1	-0.38% (inactive)
O=CNc1cc(-c2ccc(C(=O)N3CCOCC3)cc2)cn2c(-c3ccc(F)cc3)cnc12	-15.7% (inactive)
Cc1nn(C)cc1/C=C1\CCC/C(=C\c2cn(C)nc2C)C1=O	-2.16% (inactive)
O=[N+]([O-])c1ccc(CN2CC(N3CCC(c4ccccc4)CC3)CS2(=O)=O)cc1 (stereo unspecified)	5.16% (inactive)
O=C(N/N=C/c1ccc(Cl)cc1)c1nc2ccc([N+](=O)[O-])cc2c(=O)[nH]1	-60.4% (active)
Fc1ccc(COc2cccc(-c3n[nH]c(=S)o3)c2)cc1	-51.9% (active)
CCCC(=O)N1CCC1(C)C(=O)NCc1ccc(C(C)C)cc1 (stereo unspecified)	-1.03% (inactive)
COc1ccc(C(=O)Nc2ccccc2C(=O)N/N=C/c2ccc(O)c(OC)c2)cc1	-50.7% (active)
Cc1ccc([C@H]2C[C@H](O)[C@@H](n3cc(COC(=O)c4ccccc4)nn3)CN2CC2CCCCC2)cc1	19.2% (inactive)
Cc1ccccc1-c1csc(C(O)c2cccc(Cl)c2)n1 (stereo unspecified)	23.5% (inactive)
Cc1ccc(S(=O)(=O)NCCSc2ccccc2)cc1[N+](=O)[O-]	-4.48% (inactive)
Cn1nnnc1SCC(=O)Nc1nc2ccccc2s1	5.87% (inactive)
Cc1cn([C@H]2C[C@H](O)[C@@H](/C=C/C(=O)NCCCc3ccccc3)O2)c(=O)[nH]c1=O	-0.963% (inactive)
COc1ccc(Br)cc1/C=N/NC(=O)c1cccc(S(=O)(=O)N2CCOCC2)c1	-4.11% (inactive)
COc1cccc(/C=C2\SC(=S)N(CCCC(=O)N3CCOCC3)C2=O)c1	1.86% (inactive)
Cc1ccnc(SC2CC(=O)N(c3ccccc3)C2=O)n1 (stereo unspecified)	-1.33% (inactive)
CCc1nc2ccc(C(=O)Nc3cc(-c4ccccc4)ccc3OC)cn2c1N(CC)CC(=O)N(C)C	1.18% (inactive)
O=C(NCc1ccc(F)cc1)c1cc(C2CCCCN2C(=O)c2cccs2)on1 (stereo unspecified)	-3.15% (inactive)
Cc1cccc(-c2cnc(C(O)c3ccc4ccccc4c3)[nH]2)c1 (stereo unspecified)	-4.33% (inactive)
CCCCC(=O)NNC(=S)NC(=O)C(c1ccccc1)c1ccccc1	-62.6% (active)
Fc1cccc(Cc2c(-c3ccc(Cl)cc3)nc3ccc(Cl)cn23)c1	1.89% (inactive)
